Experimental data from PubChem BioAssay.
Active and inactive are the calls of the source.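 The calls were made as follows: active = compound whose remaining NAD level is above about 45 nM (limit read from the data); inactive = the rest.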

The compounds below were run against NAD(+) hydrolase SARM1 (Homo sapiens) (UniProt Q6SZW1) (assay: SARM1 TIR NADase inhibitors, cell lysate, NAD-Glo luminescence (AID 1508614;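 also: higher remaining NAD means stronger inhibition of SARM1 NADase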)). Settings: SAM-TIR HEK293T lysate NADase, at 1 µM, active compounds read high.
NAD(+) hydrolase SARM1 (Homo sapiens), sequence (Q6SZW1 whole entry, looked up): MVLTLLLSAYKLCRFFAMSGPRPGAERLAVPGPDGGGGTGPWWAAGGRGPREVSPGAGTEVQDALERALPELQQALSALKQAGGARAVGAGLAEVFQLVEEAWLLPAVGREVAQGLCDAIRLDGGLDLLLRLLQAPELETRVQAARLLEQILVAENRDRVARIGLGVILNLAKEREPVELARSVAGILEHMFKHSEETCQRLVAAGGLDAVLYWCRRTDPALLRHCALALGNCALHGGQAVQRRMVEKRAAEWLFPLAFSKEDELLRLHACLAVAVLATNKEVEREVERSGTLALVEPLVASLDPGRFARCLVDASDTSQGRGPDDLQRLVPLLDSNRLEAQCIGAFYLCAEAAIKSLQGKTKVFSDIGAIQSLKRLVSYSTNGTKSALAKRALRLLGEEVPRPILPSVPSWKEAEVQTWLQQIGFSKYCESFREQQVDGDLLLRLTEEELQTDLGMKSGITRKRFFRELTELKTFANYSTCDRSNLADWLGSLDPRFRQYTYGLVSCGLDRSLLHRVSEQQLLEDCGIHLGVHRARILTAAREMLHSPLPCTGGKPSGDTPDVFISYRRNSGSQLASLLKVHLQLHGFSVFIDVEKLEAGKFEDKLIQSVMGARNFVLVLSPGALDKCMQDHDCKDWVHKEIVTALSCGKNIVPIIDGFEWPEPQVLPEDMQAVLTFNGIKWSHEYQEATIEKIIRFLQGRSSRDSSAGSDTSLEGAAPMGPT

Remaining NAD, inactive:
CCCCCCCCCC(=O)N[C@@H](Cc1c[nH]c2ccccc12)C(=O)N[C@@H](CC(N)=O)C(=O)N[C@@H](CC(=O)O)C(=O)N[C@@H]1C(=O)NCC(=O)N[C@@H](CCCN)C(=O)N[C@@H](CC(=O)O)C(=O)N[C@H](C)C(=O)N[C@@H](CC(=O)O)C(=O)NCC(=O)N[C@H](CO)C(=O)N[C@@H]([C@H](C)CC(=O)O)C(=O)N[C@@H](CC(=O)c2ccccc2N)C(=O)O[C@@H]1C 10 nM, Nc1ccc(S(=O)(=O)[O-])cc1.Nc1ccc(S(=O)(=O)[O-])cc1.O.O.O.O.[Zn+2] 10 nM, CC1/C=C/C=C/C=C/C=C/C=C/C=C/C=C/C(OC2O[C@H](C)[C@@H](O)[C@H](N)[C@@H]2O)CC(O)C(C(=O)O)C(O)CC(=O)CC(O)CC(O)CC(O)CC(=O)CCCC(=O)CC(=O)OC1C(C)CC(C)C(O)CC(=O)c1ccc(N)cc1 (stereo not given in full) 10 nM, CO[C@H]1C[C@H](O[C@H]2[C@H](C)O[C@@H](O[C@@H]3/C(C)=C/C[C@@H]4C[C@@H](C[C@]5(C=C[C@H](C)[C@@H](C6CCCCC6)O5)O4)OC(=O)[C@@H]4C=C(C)[C@@H](O)[C@H]5OC/C(=C\C=C\[C@@H]3C)[C@]54O)C[C@@H]2OC)O[C@@H](C)[C@@H]1O 10 nM, C/C=C(\C)C(=O)OC1[C@H](OC(C)=O)C2(CO)C(CC1(C)C)C1=CCC3C4(C)CCC(O[C@@H]5O[C@H](C(=O)O)[C@@H](O[C@@H]6O[C@H](CO)[C@@H](O)[C@H](O)[C@H]6O)[C@H](O)[C@H]5O[C@H]5O[C@H](CO)[C@@H](O)[C@H](O)[C@H]5O)[C@](C)(CO)C4CCC3(C)[C@]1(C)C[C@H]2O (stereo not given in full) 10 nM
